Screening data deposited in PubChem BioAssay by several laboratories.
Shown are actives, neighbours in structure and some others; about 3% of the full set was active somewhere.
Peg3 prom inh = reduces Peg3 promoter-driven luciferase expression in HeLa; HeLa PEG-Prom luciferase reporter, luminescence, overnight; inhibition, % at 20 µM; 360,000 compounds, 1.7% hits;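 active = inhibition of at least 50% at 20 µM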
MITF TRPM1 inh = MITF TRPM1 promoter inhibition in SK-MEL-5 cells | 330,000 compounds, 0.83% hits | AID 488899 | SK-MEL-5 TRPM1 promoter luciferase, 24 h | inhibition, % at 12.5 µM;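 active = mean inhibition across replicates of 60% or more, whatever share of single replicates reaches that level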
HIF-2a block = blocks HIF-2a reporter activity. 360,000 compounds, 0.72% hits. inhibition, % at 18.8 µM. 786-0 RCC cells HIF-2a reporter, luciferase luminescence, overnight. AID 624352;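 active = inhibition of the luminescence signal of 40% or more relative to plate controls, in a single-dose primary screen at 18.75 µM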
CF NFkB block = inhibitors of cystic fibrosis induced NF-kB. KKLEB NF-kB-GFP reporter, PAF-induced, GFP fluorescence overnight. inhibition, % at 5 µM. 360,000 compounds, 0.86% hits;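 active = at least 50% inhibition at 5 µM, scaled per plate between neutral and stimulator controls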;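 also: PAF is a Pseudomonas aeruginosa culture filtrate used as stimulus; plate controls were PAF-stimulated DMSO wells for no effect and unstimulated DMSO wells for full effect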
ABHD5 PLIN5 PPI = ABHD5-PLIN5 protein interaction inhibition; Split G. princeps luciferase complementation, luminescence, 4 h; inhibition, % at 4 µM; 360,000 compounds, 0.78% hits;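 active = inhibition above the mean inhibition across every tested compound plus 3 SD, cut at about 22% in these data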;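 also: 0% = DMSO only wells and the 100% control is not disclosed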
Target sequence (Q00G26 whole entry, looked up): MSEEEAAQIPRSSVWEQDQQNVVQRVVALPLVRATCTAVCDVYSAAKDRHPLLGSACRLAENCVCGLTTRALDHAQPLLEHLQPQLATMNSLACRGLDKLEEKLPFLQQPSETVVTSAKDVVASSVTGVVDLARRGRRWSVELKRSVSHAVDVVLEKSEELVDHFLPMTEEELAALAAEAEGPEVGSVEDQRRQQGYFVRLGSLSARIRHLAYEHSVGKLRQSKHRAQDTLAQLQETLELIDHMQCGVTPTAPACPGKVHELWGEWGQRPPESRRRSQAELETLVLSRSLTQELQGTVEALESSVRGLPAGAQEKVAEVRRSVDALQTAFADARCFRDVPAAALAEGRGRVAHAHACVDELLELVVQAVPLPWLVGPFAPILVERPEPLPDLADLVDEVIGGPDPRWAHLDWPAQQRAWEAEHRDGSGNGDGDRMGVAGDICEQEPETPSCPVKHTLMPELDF
Target sequence (Q8WTS1 whole entry, looked up): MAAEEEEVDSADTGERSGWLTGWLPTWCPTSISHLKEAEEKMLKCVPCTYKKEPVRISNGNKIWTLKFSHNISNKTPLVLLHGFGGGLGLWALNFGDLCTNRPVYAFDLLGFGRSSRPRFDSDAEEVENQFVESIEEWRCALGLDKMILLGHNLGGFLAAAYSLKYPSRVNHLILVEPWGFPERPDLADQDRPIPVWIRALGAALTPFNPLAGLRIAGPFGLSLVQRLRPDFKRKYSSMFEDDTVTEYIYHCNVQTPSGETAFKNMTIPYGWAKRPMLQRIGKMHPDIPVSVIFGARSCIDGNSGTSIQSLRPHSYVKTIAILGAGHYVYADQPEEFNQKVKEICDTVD
KKLEB tox = CF airway cell cytotoxicity counter-screen | KKLEB CF airway cells viability, ATPlite luminescence, overnight; active compounds read low; cells stimulated with P. aeruginosa culture filtrate | activity change (cytotoxicity), % at 5 µM | 360,000 compounds, 0.36% hits | AID 602141;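 active = corrected activity change at or below -50% at 5 µM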
CF NFkB conf = confirmation of cystic fibrosis induced NF-kB inhibitors | inhibition, % at 5 µM | 1,300 compounds, 64% hits | KKLEB CF airway cells, PAF-induced NF-kB-GFP fluorescence, overnight | AID 602472 | shares compounds with CF NFkB block; in the data active = inhibition above about 40%;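 also: stimulus PAF is a Pseudomonas aeruginosa filtrate and not platelet activating factor; plate controls were DMSO wells with stimulus for no effect and unstimulated DMSO wells for full effect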
Active calls of the source: *; nt = no result given.

SMILES	Peg3 prom inh	MITF TRPM1 inh	HIF-2a block	CF NFkB block	ABHD5 PLIN5 PPI	KKLEB tox	CF NFkB conf
COc1ccccc1/C=N/NC(=O)c1cccc(OC(F)(F)C(F)F)c1	-7	1	-44	28	-7	-10	nt
COc1ccc(Cl)cc1NC(=O)CCCn1c(=O)c2cccn2c2cccnc21	13	nt	9	20	3	-17	nt
c1ccc(-c2sc3ccccc3c2-c2ccc(OCCN3CCCC3)cc2)cc1	93*	-16	0	52*	15	-42	-5
Cc1cc(OCC(=O)Nc2ccncc2)ccc1[N+](=O)[O-]	10	0	1	9	-2	-3	nt
O=C(Nc1ccc2c(c1)OCCO2)C(c1ccccc1)n1c(=O)c(-c2ccco2)nc2ccccc21 (stereo not given)	nt	nt	-16	nt	18	nt	nt
CC(C)c1ccccc1NC(=O)COC(=O)c1c2c(nc3ccccc13)CCN(Cc1ccccc1)C2	57*	-1	12	75*	-2	-17	73*
CCCCOC(=O)C1=C(C)NC(=O)NC1c1ccc2c(c1)OCO2 (stereo not given)	9	14	14	-6	6	3	nt
CC1(C)O[C@@H]2C[C@H]3[C@@H]4C[C@H](F)C5=CC(=O)C=C[C@]5(C)[C@H]4[C@@H](O)C[C@]3(C)[C@]2(C(=O)CO)O1	4	-5	25	68*	10	17	19
Nc1c(Br)cc2c(c1Br)C(O)c1ccccc1-2 (stereo not given)	-42	2	-41	-15	-8	-8	nt
COc1ccc(S(=O)(=O)Nc2cccc(S(=O)(=O)N3CCCCC3)c2)cc1	5	2	7	4	2	-8	nt
Nn1c(SCc2ccccc2F)nnc1-c1ccccn1	-238	nt	-225	-10	-2	10	nt
CCCCC(NC(=O)Cc1c(C)c2cc3c4c(oc3c(C)c2oc1=O)CCCC4)C(=O)O (stereo not given)	15	1	17	-6	-2	-4	nt
CNc1nc(NCc2ccc(C)cc2C)c2sccc2n1	4	nt	8	-22	16	-4	nt
COc1ccc(OC)c(N(CCN2C(=O)c3ccccc3C2=O)C(=O)CCl)c1	22	nt	8	62*	-11	-42	99*
O=C(Nc1ccccc1F)c1ccc2sc([C@H]3C[C@H](O)[C@@H](CO)O3)nc2c1	-191	nt	-181	-12	-6	8	nt
O=C(NC1CCCC1)C1CCN(S(=O)(=O)c2ccccc2)CC1	6	4	15	-10	4	2	nt
COCCOC(=O)c1[nH]c2c(c1C)C(=O)CC(c1ccco1)C2 (stereo not given)	-2	nt	-4	37	15	-11	nt
Cc1nn(-c2ccc(N3CCOCC3)nn2)c(C)c1CCC(=O)N1CCN(C)CC1	14	0	4	-8	8	-2	nt
O=C(c1cc([N+](=O)[O-])ccc1N1CCOCC1)N1CCN(c2ccccc2)CC1	-11	57	22	53*	8	-37	59*
N#CSCC(=O)c1cccc2ccccc12	32	18	20	55*	-30	-35	54*
CC(=O)N(CC(C)C(=O)O)c1c(I)cc(I)c(N)c1I (stereo not given)	4	-2	33	64*	0	33	21
CCN1C(=O)[C@H]2[C@@H](c3ccc(C(F)(F)F)cc3)N[C@]3(CCCN(Cc4ccc(C(F)(F)F)cc4)C3=O)[C@H]2C1=O	4	nt	-5	6	-7	-4	nt
COc1ccc(-c2cc3c(=O)n(CC(=O)Nc4ccc(Cl)cc4)nc(C)n3n2)cc1	7	-1	-1	-5	-3	5	nt
COC(=O)/C(=C\c1ccc(O)cc1)c1nc2ccccc2[nH]1	-99	-1	-105	-4	-4	6	nt
Fc1ccc(Nc2ccnc(Nc3ccc(F)cc3)n2)cc1	-195	-71	-274	58*	6	-17	56*
SMILES	Peg3 prom inh	MITF TRPM1 inh	HIF-2a block	CF NFkB block	ABHD5 PLIN5 PPI	KKLEB tox	CF NFkB conf
COc1cc(O)c(CC=C(C)C)c(O)c1C(=O)CCc1ccc(O)cc1	13	-11	-303	52*	0	-4	44*
O=S1(=O)CCN(Cc2cccc(C(F)(F)F)c2)CC1	16	-5	11	-20	1	7	nt
CC(C)C[C@H](CO)Nc1nc(Nc2cccc(Cl)c2)c2ncn(C(C)C)c2n1	37	nt	-13	61*	-4	-24	76*
N=c1c(C(=O)NC2CCCC2)cc2c(=O)n3ccccc3nc2n1C1CCCC1	11	-14	24	-5	1	-17	nt
Cc1ccc(S(=O)(=O)Nc2nc3ccccc3nc2Nc2cccc(S(=O)(=O)N3CCCC3)c2)cc1	37	-4	-49	69*	2	-44	71*
O=C(Nc1nc2c(s1)CCCC2)c1ccc(S(=O)(=O)N2CCCc3ccccc32)cc1	-8	13	-21	-17	-4	4	nt
COCCNc1nc(Oc2cncc(Cl)c2)c2sccc2n1	17	nt	8	62*	-7	-20	78*
CC1C(=O)N(Cc2cn(CC3CCCCC3)nn2)CCS(=O)(=O)N1Cc1ccc(-c2ccccc2)cc1 (stereo not given)	28	nt	-13	17	-1	5	nt
Cc1ccc(S(=O)(=O)n2cc(-c3ccccc3)c3ccccc32)cc1	-8	46	0	53*	-5	-12	78*
COc1ccc(Br)cc1/C(C)=N/NC1=NCCN1	17	13	22	1	12	-3	nt
COc1ccc(CCNCC(O)COc2ccc(Cl)cc2)cc1OC (stereo not given)	-16	-4	6	8	-1	-5	nt
CCn1c(SC)nc2cc(S(=O)(=O)N3CCCCC3)ccc21	-12	11	15	52*	5	-8	41*
Cc1cc(C)nc(Sc2ncnc(N)c2[N+](=O)[O-])n1	27	39	18	63*	2	-12	63*
O=C(Nc1nc2c(F)cc(F)cc2s1)c1ccc([N+](=O)[O-])o1	-61	nt	-256	86*	-4	-41	16
CN(C)C(CNC(=O)C1CCN(S(=O)(=O)c2ccccc2)CC1)c1ccccc1 (stereo not given)	-4	0	-7	71*	-7	30	0
O=S(=O)(Nc1ccc(Cl)cc1NS(=O)(=O)c1ccccc1)c1ccccc1	47	6	17	55*	-1	22	51*
CC(C)c1nc(Cl)c(C#N)c2c1CCCC2	-44	0	6	55*	7	-4	77*
Cc1ccc(C(=O)N2N=C3c4ccccc4S(=O)(=O)N3[C@H]2N(C)C)cc1	20	-4	15	15	2	8	nt
Oc1ccccc1C1CC(c2cccs2)=NC(c2ccc(Cl)cc2)N1 (stereo not given)	18	-2	-47	65*	8	-40	10
Cc1nn(-c2ccccn2)c2c1-c1nc(N)ncc1CC2	-235	-100	-163	58*	2	-12	54*
